According to paper PMC5540273 (PLoS ONE, 2017):
Read-outs that look alike come from different tables or passages of the source.

Tests used:
PLK2 = conditions: concentration: 1 μM, replicates: in singlicate; n = 1
PLK3 = conditions: concentration: 1 μM, replicates: in singlicate; n = 1
PLK4 = conditions: concentration: 1 μM, replicates: in singlicate; n = 1
PRKCD = conditions: n = 1
PRKCE = conditions: concentration: 1 μM, replicates: in singlicate; n = 1
PRKCH = conditions: concentration: 1 μM, replicates: in singlicate; n = 1
PRKCI = conditions: n = 1
PRKCQ = conditions: concentration: 1 μM, replicates: in singlicate; n = 1
PRKD1 = conditions: concentration: 1 μM, replicates: in singlicate; n = 1
PRKD2 = conditions: concentration: 1 μM, replicates: in singlicate; n = 1
[1] = concentration: 1 μM, replicates: in singlicate
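Further: KINOMEscan kinase panel screen.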

SMILES | %Inh (PLK2) [%] | %Inh (PLK3) [%] | %Inh (PLK4) [%] | %Inh (PRKCD; [1]) [%] | %Inh (PRKCE) [%] | %Inh (PRKCH) [%] | %Inh (PRKCI; [1]) [%] | %Inh (PRKCQ) [%] | %Inh (PRKD1) [%] | %Inh (PRKD2) [%] | %Inh (PRKCD; 1 µM) [%] | %Inh (PRKCI; 1 µM) [%]
Cc1cccc(Nc2nc(N[C@H]3CCNC3)ncc2C(N)=O)c1.Cl [GSK2197149] | 1 | 0 | 0 | 58 | 86 | 41 | 0 | 41 | 49 | 55 |  | 
CN1CCN(Cc2cccc(-c3ccc4c(Nc5ccc(Oc6ccccc6)cc5)ccnc4c3)c2)CC1 [GW578342] | 0 | 1 | 0 | 15 | 6 | 2 | 19 | 3 | 0 | 18 |  | 
CCn1c(-c2nonc2N)nc2c(C#CC(C)(C)O)ncc(OCCCCN)c21.O=C(O)C(F)(F)F.O=C(O)C(F)(F)F [GSK507274] | 0 | 0 | 0 |  | 98 | 97.7 |  | 86 | 29 | 23 | 91 | 78
Cc1ccc(C)c(NC(=O)NC2CCN(c3ccnc(Nc4ccc(F)cc4)n3)C2)c1 (stereo not shown) [GSK1379720] | 0 | 0 | 0 | 0 | 15 | 0 | 13 | 0 | 0 | 0 |  | 
Clc1ccc(-c2nn3ncccc3c2-c2ccnc(Nc3ccc4c(c3)OCCO4)n2)cc1 [GW829116] | 0 | 7 | 2 | 0 | 1 | 0 | 0 | 22 | 0 | 1 |  | 
c1ccc(-c2cnc3nccnn23)cc1 [AH20685] | 0 | 0 | 0 | 0 | 0 | 4 | 3 | 0 | 0 | 0 |  | 
COc1cc(Nc2nccc(-c3c(-c4cccc(NC(=O)c5c(F)cccc5F)c4)nn4ccccc34)n2)cc(OC)c1OC [GSK323521] | 0 | 0 | 6 | 31 | 17 | 22 | 27 | 15 | 8 | 7 |  | 
COC(=O)Nc1nc2cc(Oc3ccc(NC(=O)Nc4cc(C(F)(F)F)ccc4F)cn3)ccc2[nH]1.Cl.Cl [GW681170] | 0 | 0 | 55 | 0 | 12 | 14 | 26 | 0 | 0 | 9 |  | 
O=C(O)C(F)(F)F.O=C(O)C(F)(F)F.O=c1[nH]ccc2nc(N[C@@H]3CCCNC3)nc(Nc3ccc(S(=O)(=O)N4CCOCC4)cc3)c12 [GSK2177277] | 10 | 0 | 98.7 | 99.8 | 99.9 | 99 | 95.3 | 99.2 | 94.8 | 99.1 |  | 
COc1cc(Nc2ncc3c(C)nc(-c4cc5ccccc5[nH]4)n3n2)cc(OC)c1OC [GW869516] | 23 | 24 | 0 | 43 | 0 | 0 | 45 | 0 | 0 | 0 |  | 
O=C(Nc1cccc(Oc2ccc3nc(NC(=O)C4CC4)cn3n2)c1)c1ccccc1C(F)(F)F | 0 | 4 | 0 | 3 | 6 | 0 | 28 | 0 | 0 | 0 |  | 
Oc1cc(Nc2ccnc3cc(I)ccc23)ccc1F [GW552771] | 0 | 0 | 0 | 0 | 3 | 13 | 30 | 0 | 45 | 30 |  | 
CCCCc1nn2ncccc2c1-c1ccnc(Nc2ccc(N3CCN(C)CC3)cc2)n1 [GW684941] | 0 | 0 | 74 | 0 | 14 | 0 | 17 | 0 | 63 | 55 |  | 
FC(F)(F)c1ccc(/C=C/c2cncnc2Nc2ccc3[nH]c(Cc4ccccc4)nc3c2)cc1 [GW709199] | 0 | 0 | 0 | 25 | 0 | 0 | 55 | 0 | 0 | 3 |  | 
COc1ccc(Nc2nccc(N3CCC(NC(=O)Nc4cccc(OC)c4)C3)n2)cc1 (stereo not shown) [GSK1379742] | 0 | 0 | 0 | 1 | 0 | 5 | 0 | 0 | 3 | 0 |  | 
COc1cc(Nc2nccc(N3CCC(NC(=O)c4cc5ccccc5s4)C3)n2)cc(OC)c1OC (stereo not shown) [GSK1379760] | 0 | 14 | 0 | 7 | 14 | 5 | 7 | 3 | 0 | 23 |  | 
